Several values for one entry are separate records, joined by “and”; a condition that tells them apart may be missing. Equal values may be shown once. The campaign covered roughly 5,500 compounds. About 2,000 (36%) were called active. Another 18% or so got no clear call; they are omitted. No stated cut-off is given here; in the data, active means normalized growth mostly below about 0.91 (no sharp cut-off); inconclusive means no clear call, values can overlap the other calls; inactive means mostly above about 0.92. The list shows a part of the results.
Test: chemical genetic growth profiling, strain panel (AID 1159580);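 further: tested at 20 µM; growth read once vehicle control cultures reached saturation at 30 °C; 1 = growth at the plate median or of vehicle wells; lower values mean less growth of the strain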
Conditions: S. cerevisiae deletion strains, growth OD

Measured: normalized growth

c1ccc(N=Nc2ccccc2)cc1
inactive: locus YAL021C, strain ccr4, hits give low values 1.02 | locus YAL026C, strain drs2, hits give low values 0.998 | locus YAL030W, strain snc1, hits give low values 0.985 | locus YBL061C, strain skt5, hits give low values 0.991 | locus YBR009C, strain hhf1, hits give low values 0.985 | locus YBR021W, strain FUR4, hits give low values 1.01 | locus YBR023C, strain chs3, hits give low values 0.99 | locus YBR171W, strain sec66, hits give low values 0.975 | locus YBR229C, strain ROT2, hits give low values 1 | locus YBR231C, strain swc5, hits give low values 0.984 | locus YBR279W, strain paf1, hits give low values 0.985 | locus YCL011C, strain gbp2, hits give low values 0.992 | locus YCL016C, strain dcc1, hits give low values 0.982 | locus YCL029C, strain bik1, hits give low values 1.03 | locus YCL061C, strain MRC1, hits give low values 0.993 | locus YCL069W, strain vba3, hits give low values 0.988 | locus YCR088W, strain abp1, hits give low values 0.991 | locus YDL005C, strain med2, hits give low values 0.977 | locus YDL035C, strain GPR1, hits give low values 0.981 | locus YDL040C, strain nat1, hits give low values 0.985 | locus YDL074C, strain BRE1, hits give low values 0.942 | locus YDL101C, strain DUN1, hits give low values 0.979 | locus YDL134C, strain PPH21, hits give low values 0.968 | locus YDL185W, strain tfp1, hits give low values 1.01 | locus YDL192W, strain arf1, hits give low values 1.03 | locus YDR001C, strain nth1, hits give low values 0.987 | locus YDR069C, strain doa4, hits give low values 0.995 | locus YDR101C, strain arx1, hits give low values 1.02 | locus YDR137W, strain rgp1, hits give low values 0.911 | locus YDR150W, strain NUM1, hits give low values 1 | locus YDR159W, strain sac3, hits give low values 1.01 | locus YDR162C, strain NBP2, hits give low values 1.01 | locus YDR195W, strain ref2 0.994 | locus YDR297W, strain sur2, hits give low values 0.987 | locus YDR318W, strain mcm21, hits give low values 1.02 | locus YDR334W, strain swr1, hits give low values 0.989 | locus YDR335W, strain msn5, hits give low values 0.972 | locus YDR388W, hits give low values 1.03 | locus YDR392W, strain spt3, hits give low values 0.992 | locus YDR502C, strain sam2, hits give low values 1.02 | locus YEL003W, strain gim4, hits give low values 0.996 | locus YEL037C, strain rad23, hits give low values 0.988 | locus YEL061C, strain CIN8 (second series), hits give low values 0.976 | locus YEL061C, strain CIN8, hits give low values 1 | locus YER015W, strain faa2, hits give low values 0.996 | locus YER016W, strain bim1, hits give low values 0.992 | locus YER110C, hits give low values 1.03 | locus YER111C, strain swi4, hits give low values 0.987 | locus YER155C, strain BEM2 (second series), hits give low values 0.906 | locus YER155C, strain BEM2, hits give low values 1.01 | locus YER167W, strain BCK2, hits give low values 0.998 | locus YFR010W, strain ubp6, hits give low values 0.99 | locus YGL078C, strain dbp3, hits give low values 1.02 | locus YGL086W, strain mad1, hits give low values 1.01 | locus YGL167C, strain pmr1, hits give low values 0.992 | locus YGL173C, strain kem1, hits give low values 0.993 | locus YGL227W, strain vid30, hits give low values 0.992 | locus YGL240W, strain doc1, hits give low values 0.975 | locus YGL248W, strain PDE1, hits give low values 0.982 | locus YGL253W, strain hxk2, hits give low values 0.996 | locus YGR078C, strain PAC10, hits give low values 0.939 | locus YGR135W, strain pre9, hits give low values 1.02 | locus YGR229C, strain SMI1, hits give low values 0.966 | locus YGR252W, strain gcn5, hits give low values 0.999 | locus YHR013C, strain ard1, hits give low values 1.07 | locus YHR027C, strain rpn1, hits give low values 0.987 | locus YHR030C, strain SLT2, hits give low values 1.01 and 0.972 | locus YHR079C, strain IRE1 (second series), hits give low values 1.02 | locus YHR079C, strain IRE1, hits give low values 0.967 | locus YHR094C, strain hxt1, hits give low values 1.03 | locus YHR129C, strain ARP1, hits give low values 1 | locus YHR142W, strain chs7, hits give low values 1.01 | locus YHR200W, strain rpn10, hits give low values 1.03 | locus YIL066C, strain RNR3, hits give low values 0.986 | locus YIL073C, strain SPO22, hits give low values 1.08 | locus YIL125W, strain kgd1, hits give low values 1.01 | locus YIR030C, strain dcg1, hits give low values 1.04 | locus YJL092W, strain hpr5, hits give low values 0.976 | locus YJL095W, strain BCK1 (second series), hits give low values 0.979 | locus YJL095W, strain BCK1, hits give low values 0.983 and 0.961 | locus YJL115W, strain asf1, hits give low values 0.989 | locus YJL129C, strain trk1, hits give low values 0.969 | locus YJL134W, strain LCB3, hits give low values 1.01 | locus YJL154C, strain vps35, hits give low values 0.984 | locus YJL164C, strain tpk1, hits give low values 0.996 | locus YJL166W, strain qcr8, hits give low values 0.976 | locus YJL168C, strain set2, hits give low values 1.02 | locus YJL187C, strain SWE1 (second series), hits give low values 0.971 | locus YJR043C, strain POL32, hits give low values 0.996

— PubChem BioAssay AID1159580 (chemical genetic matrix, 2015)
